According to PubChem BioAssay (NCI):
About 83,000 compounds went through this panel and 20% of them were active in at least one assay; those are over-represented in the sample as a whole.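 Single-concentration screen, 48 h exposure, 96-well plates. Endpoint: percent growth. Below 10 = active.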 Activity calls are given as the source filed them.

Legend:
Assay in all cases: NCI-60 one-dose screen, 48 h (100 = growth as untreated, 0 = no growth, -100 = all killed)
Details in all cases: 10 µM unless noted
[1] = test system: HT29 colon
[2] = test system: SNB-75 CNS
[3] = test system: SNB-19 CNS
[4] = test system: U251 CNS
[5] = test system: PC-3 prostate
[6] = test system: SK-MEL-5 melanoma
[7] = test system: LOX IMVI melanoma
[8] = test system: SK-MEL-28 melanoma
[9] = test system: SK-MEL-2 melanoma
[10] = test system: SN12C renal
[11] = test system: UO-31 renal
[12] = test system: ACHN renal
[13] = test system: CAKI-1 renal
[14] = test system: A498 renal
[15] = test system: CCRF-CEM leukemia
[16] = test system: MOLT-4 leukemia
[17] = test system: SR leukemia
[18] = test system: EKVX NSCLC
[19] = test system: TK-10 renal
[20] = test system: UACC-62 melanoma

Measured: growth

COc1ccc(-c2csc(NC(=O)c3cc(O)c(O)c(O)c3)n2)cc1
inactive: [1] 92.3% | [2] 58.8% | [3] 59.9% | [4] 45.6% | [5] 68.4% | [6] 51% | [7] 50.6% | [8] 89.1% | [9] 71.4% | [10] 64.8% | [11] 30.3% | [12] 36% | [13] 38.6% | [14] 112% | [15] 18.5% | [16] 28% | [17] 14.5%

COc1cc2c(C#N)n3c(c2cc1OC)C(=O)C(c1ccccc1)Oc1ccccc1-3 (stereo unspecified)
inactive: [1] 50.2% | [2] 52.5% | [3] 41.1% | [4] 24.4% | [5] 33.4% | [6] 25.5% | [7] 22.2% | [8] 93.3% | [9] 64.8% | [10] 37.2% | [11] 15.8% | [12] 54.3% | [13] 65.6% | [14] 52.4% | [15] 17.1% | [16] 63.4% | [17] 12.5%

CO[C@H]1/C=C/O[C@@]2(C)Oc3c(C)c(O)c4c(O)c(c(/C=N/N5CCN(C)CC5)c(O)c4c3C2=O)NC(=O)/C(C)=C\C=C\C(C)[C@H](O)[C@@H](C)[C@@H](O)[C@@H](C)[C@@H](OC(C)=O)[C@@H]1C (stereo partly specified)
inactive: [1] 107% | [2] 88.7% | [3] 101% | [4] 96.9% | [5] 94% | [6] 90.6% | [7] 93.8% | [9] 113% | [18] 91.7% | [10] 105% | [11] 88% | [19] 98.6% | [12] 82.1% | [13] 90.4% | [14] 103% | [15] 101% | [16] 102% | [17] 105%

CC(=O)O[C@H]1C(=O)[C@@]2(C)C([C@H](OC(=O)c3ccccc3)[C@]3(O)C[C@H](OC(=O)[C@H](O)[C@@H](NC(=O)c4ccccc4)c4ccccc4)C(C)=C1C3(C)C)[C@]1(OC(C)=O)CO[C@@H]1C[C@@H]2O (stereo partly specified)
inactive: [3] 36.2% | [4] 13.5% | [5] 19.7% | [20] 42.5% | [7] 44.3% | [8] 57.5% | [18] 48.3% | [10] 38.1% | [11] 33.6% | [19] 20.6% | [12] 41% | [13] 44.7% | [14] 30.8% | [15] 14%
active: [1] 3.07% | [2] -19% | [9] -5.52%

Cc1cc2c(C#N)n3c(c2cc1C)C(=O)C(c1ccccc1)Oc1ccccc1-3 (stereo unspecified)
active: [17] 7.67%
inactive: [1] 18.5% | [2] 15.6% | [3] 35.9% | [4] 18.3% | [5] 28.3% | [6] 22.7% | [7] 20% | [8] 85.1% | [9] 45.2% | [10] 27.8% | [11] 14.5% | [12] 32.6% | [13] 33.1% | [14] 41.2% | [15] 19.4% | [16] 69.2%

Fc1ccc(-c2nc(Nc3ccc(-c4nc5ccccc5[nH]4)cc3)nc(N3CCOCC3)n2)cc1
active: [1] -78.6% | [2] -92.6% | [3] -81.2% | [4] -93% | [5] -93.5% | [6] -97.6% | [7] -93% | [8] -84.7% | [9] -71.3% | [18] -91.3% | [10] -79.5% | [11] -87.6% | [19] -94.4% | [12] -90.6% | [13] -93.6% | [14] -81.5% | [15] -91.5% | [16] -91.6% | [17] -83.3%

Cc1c(N(C)CS(=O)(=O)O)c(=O)n(-c2ccccc2)n1C
inactive: [1] 97.7% | [2] 111% | [3] 101% | [4] 100% | [5] 94.8% | [20] 96.9% | [7] 104% | [8] 108% | [9] 106% | [18] 93.1% | [10] 93.9% | [11] 79.9% | [19] 108% | [12] 101% | [13] 98.8% | [14] 109% | [15] 96.9%

O=C(/C(=C/c1ccc([N+](=O)[O-])cc1)c1ccccc1)c1ccccc1
inactive: [1] 44.1% | [2] 70.6% | [3] 75.9% | [4] 52.6% | [5] 59.1% | [6] 43.6% | [8] 97.9% | [9] 24.9% | [10] 35.1% | [11] 43.1% | [12] 40.9% | [13] 48.6% | [14] 77%
active: [7] 5.01% | [15] 0.582% | [16] -2.9% | [17] 0.152%

COC(=O)[C@]12CC[C@@H](C)[C@H](C)[C@@H]1C1=CC[C@@H]3[C@@]4(C)C[C@@H](OC(=O)c5ccco5)[C@H](O)[C@@](C)(CO)[C@@H]4[C@H](O)C[C@@]3(C)[C@]1(C)CC2
active: [1] -92.8% | [2] -84.4% | [3] -71% | [4] -85.2% | [5] -100% | [6] -99.9% | [7] -99.4% | [8] -84.6% | [9] -77.7% | [10] -77.2% | [11] -89.6% | [19] -87.9% | [12] -95% | [13] -98.3% | [14] -94.5% | [15] -87.3% | [16] -75.5% | [17] -91%

COc1cc(/C=C/C(=O)c2c(-c3ccc(F)cc3)nc3sc(C)nn23)cc(OC)c1OC
inactive: [2] 10.2% | [3] 84.9% | [4] 21.3% | [5] 59.9% | [6] 27.1% | [8] 65.7% | [10] 35.9% | [11] 21.5% | [12] 24.6% | [13] 15.2% | [14] 85.2%
active: [1] 6.07% | [7] -19.7% | [9] -26.5% | [15] -9.53% | [17] 4.81%

Oc1ccccc1/C=N\Nc1ccccc1
active: [20] -5.08%
inactive: [1] 95.9% | [2] 71.9% | [3] 86% | [4] 75.9% | [5] 36.3% | [7] 53% | [8] 102% | [9] 92.1% | [18] 72.8% | [10] 44.9% | [11] 15.5% | [19] 110% | [12] 27.2% | [13] 10.8% | [14] 82.5% | [15] 17.8% | [16] 35.3%

CCOC(=O)/C(=C/c1ccccc1)C(=O)c1ccccc1
inactive: [1] 84.1% | [2] 49.6% | [3] 85.4% | [4] 68.1% | [5] 80.6% | [6] 66.5% | [10] 72.6% | [11] 53.1% | [12] 70.5% | [13] 78.1% | [14] 87.5% | [16] 33.1%
active: [7] -26.9% | [15] 3.43% | [17] 6.68%

O=C(Nc1nc(-c2ccccc2)cs1)c1cc(O)c(O)c(O)c1
active: [17] 8.07%
inactive: [1] 80.8% | [2] 33.1% | [3] 41.5% | [4] 32.1% | [5] 58.8% | [6] 44.1% | [7] 40.2% | [8] 76.8% | [9] 56.8% | [10] 50.5% | [11] 24.6% | [12] 40.3% | [13] 26.4% | [14] 85.9% | [16] 17.1%

CC[C@]1(O)CC2CN(CCc3c([nH]c4ccccc34)[C@@](C(=O)OC)(c3cc4c(cc3OC)N(C)[C@H]3[C@@](O)(C(=O)OC)[C@H](OC(C)=O)[C@]5(CC)C=CCN6CC[C@]43[C@@H]65)C2)C1 (stereo partly specified)
active: [1] 3.18% | [2] 5.29% | [6] -61.3% | [14] -15.6%
inactive: [3] 43.8% | [4] 17.3% | [5] 28.1% | [7] 18.9% | [8] 68.1% | [18] 49.6% | [10] 39.6% | [11] 18.9% | [19] 62.6% | [12] 21.9% | [15] 10.7% | [16] 16.4% | [17] 10.2%

CCC[C@H](N[C@@H](C)C(=O)N1[C@H](C(=O)O)C[C@@H]2CCCC[C@@H]21)C(=O)OCC
inactive: [1] 100% | [2] 112% | [3] 104% | [4] 93.6% | [5] 91.8% | [20] 104% | [7] 89.8% | [8] 123% | [9] 112% | [18] 111% | [10] 101% | [11] 77.4% | [19] 113% | [12] 90.8% | [13] 102% | [14] 98.9% | [15] 105% | [16] 115%

CSc1ccc2c(c1)N(CCC1CCCCN1C)c1ccccc1S2 (stereo unspecified)
inactive: [1] 21.6% | [2] 34.5% | [3] 75.3% | [4] 34.3% | [5] 34.1% | [6] 23.7% | [7] 23.5% | [8] 81.7% | [9] 88.6% | [10] 48% | [11] 28.2% | [12] 25.8% | [14] 84% | [15] 35.3% | [16] 40.5% | [17] 14.2%

COc1ccc(C2=NNC(c3cc(Cc4ccc(O)c(C5CC(c6ccc(OC)cc6)=NN5)c4)ccc3O)C2)cc1 (stereo unspecified)
active: [11] -2.57% | [13] -30.5%
inactive: [1] 92.2% | [2] 46.6% | [3] 48.2% | [4] 24.8% | [5] 42.4% | [6] 47.4% | [20] 49.2% | [8] 79.4% | [18] 30.9% | [10] 52.1% | [19] 45.5% | [12] 46.3% | [14] 103% | [15] 11.6% | [16] 18.4% | [17] 16%
